Laboratory results from PubChem BioAssay.
The source made the active and inactive calls. Unless noted, no rule for the calls is given here.

Assays:
[1] = compound effects on lung adenocarcinoma cell viability – A549, calcein-AM fluorescence, 48 h, basal, profiling panel (AID 1162); settings: higher = more signal; also: test concentration not given here
[2] = compound effects on differentiated 3T3-L1 adipocyte viability – cell-based, 3T3-L1 adipocytes, calcein-AM fluorescence, 48 h, basal, profiling panel (AID 1163); settings: 3T3-L1 adipocytes viability, higher = more signal; also: test concentration not given here
[3] = compound effects on hepatocellular carcinoma cell viability – HepG2, calcein-AM fluorescence, 48 h, basal, profiling panel (AID 1164); settings: higher = more signal; also: test concentration not given here
[4] = compound effects on multiple myeloma cell viability – MM1S, calcein-AM fluorescence, 48 h, basal, profiling panel (AID 1165); settings: higher = more signal;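 also: viability of MM1S multiple myeloma cells under basal unstimulated conditions; test concentration not given here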
[5] = calcein-AM signal in unstimulated myeloma cells – cell-based, calcein-AM fluorescence, 48 h, PK04 Diversity Set, profiling panel (AID 1166); settings: RPMI8226 myeloma viability, higher = more signal;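 also: cells grown under basal conditions without added stimulus; test concentration not given here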
[6] = JC-1 mitochondrial signal, unstimulated HepG2 cells – cell-based, JC-1 fluorescence, 24 h, 100 nL compound, profiling panel (AID 1167); settings: HepG2 mitochondrial potential, higher = more signal; also: test concentration not given here
[7] = JC-1 mitochondrial signal, unstimulated adipocytes – cell-based, JC-1 fluorescence, 3T3-L1 adipocytes, 24 h, 100 nL compound, profiling panel (AID 1168); settings: JC-1 mitochondrial fluorescence, higher = more signal, called active from +8 up or from −8 down; also: test concentration not given here
[8] = JC-1 mitochondrial signal, unstimulated myeloma cells – cell-based, JC-1 fluorescence, RPMI8226, 24 h, 100 nL compound, profiling panel (AID 1169); settings: JC-1 mitochondrial potential fluorescence, higher = more signal; also: test concentration not given here
[9] = JC-1 mitochondrial signal, unstimulated MM1S myeloma – cell-based, JC-1 fluorescence, 24 h, 100 nL compound, profiling panel (AID 1170); settings: MM1S mitochondrial potential, higher = more signal; also: test concentration not given here
[10] = resazurin metabolic signal in A549 cells – cell-based, resazurin fluorescence, 24 h, PK04 Diversity Set, profiling panel (AID 1171); settings: A549 viability, higher = more signal, called active from +8 up or from −8 down; also: test concentration not given here
[11] = resazurin metabolic signal in HepG2 cells – cell-based, resazurin fluorescence, 24 h, PK04 Diversity Set, profiling panel (AID 1172); settings: HepG2 viability, higher = more signal; also: test concentration not given here
[12] = budding yeast growth changes without added modifier – OD600, strain BY4716, 24 h, basal condition, primary screen (AID 1173); settings: S. cerevisiae BY4716 growth, OD600, 24 h; higher = more signal, called active from +8 up or from −8 down
[13] = viability profiling in MM1S myeloma cells – cell-based, resazurin fluorescence, basal, 24 h, PK04 Diversity Set, profiling panel (AID 1174); settings: higher = more signal, called active from +8 up or from −8 down; also: test concentration not given here
[14] = biological target: Dihydroorotate dehydrogenase (quinone), mitochondrial (Plasmodium falciparum (isolate 3D7)) (UniProt Q08210); assay: inhibition of P. falciparum DHODH – biochemical, C-terminal His tag, absorbance 600 nm, primary screen (AID 1175); settings: PfDHODH enzyme, DCIP absorbance 600 nm; higher = more signal, called active from +8 up or from −8 down;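 also: recombinant parasite enzyme with a five histidine tag at its C terminus; test concentration not given here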
[15] = inhibition of PAO1 biofilm formation – strain PAO1, LB-PBS medium, absorbance 600 nm, primary screen (AID 1176); also: test concentration not given here; settings: P. aeruginosa PAO1 growth/biofilm, A600, 12 h; higher = more signal
[16] = growth modulation of vineyard yeast isolate – strain RM11-1a, OD600, basal, 24 h, primary screen (AID 1177);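 also: cultures grown under basal conditions with no added stressor; test concentration not given here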; settings: S. cerevisiae RM11-1a growth, OD600, 24 h; higher = more signal, called active from +8 up or from −8 down
[17] = growth of efflux-deficient E. coli DRC39 – strain DRC39, OD650, 24 h, E. coli filamentation inducers, primary screen (AID 1178);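 also: growth measured as culture turbidity by optical density at 650 nm; test concentration not given here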; settings: E. coli DRC39 acrAB, higher = more signal, called active from +8 up or from −8 down
[18] = growth of efflux-deficient E. coli DRC39 – strain DRC39, OD650, 48 h, E. coli filamentation inducers, primary screen (AID 1179);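 also: screen aims at cell division blockers that make cells filament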; settings: E. coli DRC39 delta-acrAB growth, higher = more signal, called active from +8 up or from −8 down
[19] = viability profiling in RPMI8226 myeloma cells – cell-based, resazurin fluorescence, basal, 24 h, PK04 Diversity Set, profiling panel (AID 1180); settings: higher = more signal;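 also: RPMI8826 multiple myeloma cell line at 5000 cells per well; test concentration not given here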
[20] = biological target: E3 ubiquitin-protein ligase XIAP (Homo sapiens) (UniProt P98170); assay: small molecules binding XIAP protein – biophysical, small-molecule microarray, fluorescence 635 nm, primary screen (AID 1181); settings: higher = more signal;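 also: score merges 667 nm emission and signal to noise over triplicate slides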
Chain of E3 ubiquitin-protein ligase XIAP (Homo sapiens) (P98170 whole entry, looked up): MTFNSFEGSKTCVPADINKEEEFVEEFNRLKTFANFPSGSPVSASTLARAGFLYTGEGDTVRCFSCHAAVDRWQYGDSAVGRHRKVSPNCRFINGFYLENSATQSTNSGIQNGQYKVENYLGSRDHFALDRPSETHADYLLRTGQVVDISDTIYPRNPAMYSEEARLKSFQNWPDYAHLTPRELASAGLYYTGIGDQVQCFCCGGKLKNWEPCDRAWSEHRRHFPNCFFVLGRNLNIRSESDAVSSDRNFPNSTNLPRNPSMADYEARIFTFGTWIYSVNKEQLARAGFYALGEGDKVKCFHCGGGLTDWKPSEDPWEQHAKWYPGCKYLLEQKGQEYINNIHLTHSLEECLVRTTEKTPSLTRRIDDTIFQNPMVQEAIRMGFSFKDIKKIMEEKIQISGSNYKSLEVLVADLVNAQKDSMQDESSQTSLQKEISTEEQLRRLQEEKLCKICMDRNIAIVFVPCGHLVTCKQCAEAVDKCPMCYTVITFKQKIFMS

Chain of Dihydroorotate dehydrogenase (quinone), mitochondrial (Plasmodium falciparum (isolate 3D7)) (Q08210 whole entry, looked up): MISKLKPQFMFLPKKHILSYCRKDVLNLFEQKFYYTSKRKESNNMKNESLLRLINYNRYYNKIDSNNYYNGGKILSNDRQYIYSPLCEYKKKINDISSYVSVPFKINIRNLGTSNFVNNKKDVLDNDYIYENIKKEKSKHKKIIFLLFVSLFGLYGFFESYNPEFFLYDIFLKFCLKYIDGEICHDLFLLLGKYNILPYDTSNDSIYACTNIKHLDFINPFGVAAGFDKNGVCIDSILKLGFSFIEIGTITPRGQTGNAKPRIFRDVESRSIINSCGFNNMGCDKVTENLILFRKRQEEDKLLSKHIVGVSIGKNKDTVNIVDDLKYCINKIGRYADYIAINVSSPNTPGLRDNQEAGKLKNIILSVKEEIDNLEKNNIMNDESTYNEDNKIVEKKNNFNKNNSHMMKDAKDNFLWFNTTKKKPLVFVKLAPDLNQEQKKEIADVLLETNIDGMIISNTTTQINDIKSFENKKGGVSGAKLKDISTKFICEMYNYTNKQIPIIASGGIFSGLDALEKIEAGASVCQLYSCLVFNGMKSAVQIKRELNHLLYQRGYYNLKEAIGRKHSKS

Compound	z-score [1]	z-score [2]	z-score [3]	z-score [4]	z-score [5]	z-score [6]	z-score [7]	z-score [8]	z-score [9]	z-score [10]	z-score [11]	z-score [12]	z-score [13]	composite z-score [14]	z-score [15]	z-score [16]	z-score [17]	z-score [18]	z-score [19]	composite z-score [20]
CCCCC(CC)C(O)C1C=CC2C(=O)N(c3ccccc3)C(=O)C2N1Nc1ccc(C#N)cc1 (stereo not given)	1.99	-0.494	2.34	0.0084	0.368	-1.31	-1.61 (inactive)	0.0604	-0.679	0.857 (inactive)	-0.0318	-0.847 (inactive)	-0.67 (inactive)	0.215 (inactive)	1.7 (inactive)	0.913 (inactive)	0.248 (inactive)	0.0706 (inactive)	-0.661	0.212
CCOC(=O)C1=CC[C@@H](c2ccccc2)N(S(=O)(=O)c2ccc(C)cc2)[C@H]1c1ccccc1	-0.84	-1.5	-0.634	-1.79	0.229	1.61	-1.29 (inactive)	-1.04	-0.0355	1.44 (inactive)	-0.356	1.92 (inactive)	-0.564 (inactive)	1.03 (inactive)	0.85 (inactive)	1.75 (inactive)	-0.544 (inactive)	-0.244 (inactive)	-1.33	0.0512
[N-]=[N+]=Nc1ccccc1C[C@@]1(C(N)=O)N=C(c2ccc(OCCCO)cc2)O[C@@H]1c1ccccc1N=[N+]=[N-]	-1.53	1.08	-0.727	-1.68	-4.08	-1.11	-1.35 (inactive)	-1.23	-0.169	-0.385 (inactive)	0.212	-3.3 (inactive)	-0.902 (inactive)	-0.652 (inactive)	0.0405 (inactive)	-0.739 (inactive)	0.891 (inactive)	-0.174 (inactive)	-0.76	-0.112
O=C1[C@H]2C=C(I)[C@H](C[C@@H]2OCCOCCO)[C@@]12CO2	-0.461	-1.03	-0.773	-0.582	-0.537	-1.77	-0.473 (inactive)	-0.196	-0.807	0.323 (inactive)	0.0263	-0.28 (inactive)	-0.448 (inactive)	0.0832 (inactive)	0.224 (inactive)	-0.145 (inactive)	-0.331 (inactive)	-0.175 (inactive)	-0.244	-0.304
CCCCCCc1nc(Cc2cc(OC)c(OC)c(OC)c2)cc2c1[Si](C(C)C)(C(C)C)OC2	-1.79	0.5	0.0671	-3.02	-4.45	0.785	0.705 (inactive)	-1.06	-0.48	1.64 (inactive)	0.842	0.273 (inactive)	0.0456 (inactive)	-2.69 (inactive)	-0.215 (inactive)	-0.0979 (inactive)	-0.284 (inactive)	-0.279 (inactive)	-0.295	0.0009
O=C1N(CCS(=O)(=O)c2ccccc2)c2ccccc2[C@H]2OC(c3ccc(OCCCO)cc3)=N[C@@]12Cc1ccccc1	-0.386	0.726	-0.763	-2.18	-2.65	-0.654	0.777 (inactive)	-1.19	-2.19	-1.02 (inactive)	0.676	-0.148 (inactive)	-2.38 (inactive)	-0.0331 (inactive)	0.755 (inactive)	2.01 (inactive)	2.46 (inactive)	1.13 (inactive)	-1.96	0.211
NCCCCCCNC(=O)[C@@H]1C[C@@H]2C(=O)N[C@@H](CCCCN)C(=O)N2[C@@H]1c1ccc(O)cc1	-0.551	0.207	-0.99	-1.25	-0.0734	-1.31	0.535 (inactive)	-0.0408	-0.276	-0.71 (inactive)	0.0187	0.243 (inactive)	0.681 (inactive)	-29.1 (active)	2.5 (inactive)	-0.476 (inactive)	-0.273 (inactive)	-1.11 (inactive)	-0.354	-0.28
COCCOC(=O)N1C(=O)[C@@]2(c3cc(C#CC4(O)CCCCCC4)ccc31)[C@H](c1ccc(O)cc1)N1[C@H](c3ccccc3)[C@H](c3ccccc3)OC(=O)[C@H]1[C@@H]2C(=O)N1CCN(c2ncccn2)CC1	-0.98	0.284	0.278	-1.61	-1.16	-0.81	-0.912 (inactive)	-0.406	-0.091	0.435 (inactive)	0.0439	-0.31 (inactive)	-0.705 (inactive)	0.244 (inactive)	0.654 (inactive)	0.326 (inactive)	-0.462 (inactive)	0.0188 (inactive)	-0.528	0.0487
COc1ccc([C@H]2OC[C@@H]3C[C@H](Cc4ccccc4)C(=O)N32)cc1	-0.799	-0.835	-0.459	0.191	-0.598	-0.703	0.0558 (inactive)	0.00274	-0.393	-0.116 (inactive)	-0.195	-3.69 (inactive)	0.229 (inactive)	-0.0327 (inactive)	-0.145 (inactive)	0.248 (inactive)	-0.278 (inactive)	-0.818 (inactive)	-0.627	-0.152
C=C(COC)/C(=C/C[C@H](OC(=O)c1ccncc1)c1ccc(CO)o1)c1cnc2ccccc2c1	0.349	-0.474	-0.439	-1.41	-0.366	-1.06	-0.582 (inactive)	0.178	-0.592	-0.319 (inactive)	-0.338	0.107 (inactive)	-0.117 (inactive)	-7.5 (inactive)	0.449 (inactive)	0.158 (inactive)	-0.305 (inactive)	-0.343 (inactive)	0.0987	-0.121
[N-]=[N+]=Nc1ccccc1[C@H]1OC(c2ccc(OCCCO)cc2)=N[C@@]1(Cc1ccccc1)C(=O)NCCN1CCOCC1	-0.449	0.91	-1.21	-2	-3.41	2.36	1.83 (inactive)	-1.06	-0.638	-2 (inactive)	-0.564	-2.44 (inactive)	-1.5 (inactive)	0.73 (inactive)	0.314 (inactive)	0.964 (inactive)	2.03 (inactive)	0.627 (inactive)	-1.74	0.643
C=C(/C(=C/C[C@H](OC(=O)c1ccncc1)c1ccc(CO)o1)c1cnc2ccccc2c1)C(C)C	1.07	0.521	-0.181	-2.88	-1.25	-0.211	0.0957 (inactive)	0.319	-0.161	0.208 (inactive)	-0.0499	-1.2 (inactive)	-0.0537 (inactive)	-7.44 (inactive)	1.16 (inactive)	0.481 (inactive)	0.586 (inactive)	0.0868 (inactive)	0.601	-0.0749
COCCOC(=O)N1C(=O)[C@@]2(c3cc(C#CCCO)ccc31)[C@H](C(=O)Nc1nc3ccccc3s1)[C@H]1C(=O)O[C@H](c3ccccc3)[C@H](c3ccccc3)N1[C@@H]2c1ccc(O)cc1	-0.378	0.274	0.123	0.0566	-2.06	0.248	0.15 (inactive)	-0.314	-0.471	0.771 (inactive)	-0.0461	1.26 (inactive)	-0.159 (inactive)	1.35 (inactive)	0.325 (inactive)	1.52 (inactive)	-0.356 (inactive)	-1.07 (inactive)	-0.358	-0.105
COCCOC(=O)N1C(=O)[C@@]2(c3ccccc31)[C@H](c1ccc(O)cc1)N1[C@H](c3ccccc3)[C@H](c3ccccc3)OC(=O)[C@H]1[C@@H]2C(=O)N1CCN(c2ncccn2)CC1	-0.402	1.26	-0.611	-0.62	-0.42	-0.238	-0.685 (inactive)	0.199	0.0293	0.233 (inactive)	0.0716	0.353 (inactive)	-0.183 (inactive)	-0.18 (inactive)	2.33 (inactive)	-0.451 (inactive)	-0.838 (inactive)	-0.935 (inactive)	-0.0522	0.147
COc1ccc([Si](C)(C)[C@@H]2[C@@H](CCO)O[C@]3(C(=O)N(Cc4cccc(NC(=O)[C@H](C)O)c4)c4ccccc43)[C@H]2C)cc1	-3.78	-0.578	-4.53	-2.88	-4.36	-1.37	1.5 (inactive)	-1.06	-2.24	-5.11 (inactive)	-5.97	0.728 (inactive)	-9.06 (active)	0.554 (inactive)	1.25 (inactive)	4.9 (inactive)	0.0065 (inactive)	-0.811 (inactive)	-6.22	0.0479
Cn1cccc1C(O)C1C=CC2C(=O)N(c3ccccc3)C(=O)C2N1Nc1ccccc1 (stereo not given)	-0.514	-1.86	0.316	-0.615	-0.244	-1.3	-0.96 (inactive)	-0.509	-1.32	-0.386 (inactive)	-0.194	0.917 (inactive)	-0.251 (inactive)	0.0729 (inactive)	0.571 (inactive)	-0.529 (inactive)	0.312 (inactive)	0.881 (inactive)	0.0611	-0.0773
C=CC[C@@H](OC(=O)Nc1ccc(SC)cc1)c1ccc(O)c(F)c1	1.12	-0.475	-0.889	-2.14	-1.75	-2.43	4.4 (inactive)	-0.343	-1.04	-0.68 (inactive)	-0.227	-15.5 (active)	-2.32 (inactive)	-1.9 (inactive)	1.57 (inactive)	-6.97 (inactive)	1.75 (inactive)	1.38 (inactive)	-0.872	-0.02
CCOC(=O)C1=C[C@@H](C(C)C)N(S(=O)(=O)c2ccc(C)cc2)[C@H]1c1ccc(C(F)(F)F)cc1	-0.731	-0.448	-1.53	-2.91	-1.65	3.7	-0.216 (inactive)	-0.208	-0.446	0.793 (inactive)	-0.698	2.42 (inactive)	-0.267 (inactive)	0.919 (inactive)	-0.0322 (inactive)	2.24 (inactive)	-0.227 (inactive)	-0.442 (inactive)	-1.58	0.109
